PubChem BioAssay AID588342 (National Center for Advancing Translational Sciences (NCATS), 2011)
Among all 360,000 compounds or so, about 25,000 (6.9%) were called active. Entries that show only a call come without a potency. Roughly 9% stayed inconclusive and do not appear here. The sample holds actives, similar compounds and a random draw of the others, so the mix is not that of the screen. Calls follow the shape of the dose curve; as a rule, active = well fitted inhibition curve with a large enough effect; inconclusive = small, poorly fitted or top-dose-only effect; inactive = flat fitted curve, though single readings scatter.

biological target: Luciferin 4-monooxygenase (Photinus pyralis) (UniProt P08659); assay: qHTS profiling assay for firefly luciferase inhibitor/activator using purifed enzyme and Km concentrations of substrates (counterscreen for miR-21 project); details: purified FLuc, luminescence inhibition; series mostly up to 57.5 µM; also: nearly all actives have a fitted effect of over 55% in size
Sequence (P08659 whole entry, looked up): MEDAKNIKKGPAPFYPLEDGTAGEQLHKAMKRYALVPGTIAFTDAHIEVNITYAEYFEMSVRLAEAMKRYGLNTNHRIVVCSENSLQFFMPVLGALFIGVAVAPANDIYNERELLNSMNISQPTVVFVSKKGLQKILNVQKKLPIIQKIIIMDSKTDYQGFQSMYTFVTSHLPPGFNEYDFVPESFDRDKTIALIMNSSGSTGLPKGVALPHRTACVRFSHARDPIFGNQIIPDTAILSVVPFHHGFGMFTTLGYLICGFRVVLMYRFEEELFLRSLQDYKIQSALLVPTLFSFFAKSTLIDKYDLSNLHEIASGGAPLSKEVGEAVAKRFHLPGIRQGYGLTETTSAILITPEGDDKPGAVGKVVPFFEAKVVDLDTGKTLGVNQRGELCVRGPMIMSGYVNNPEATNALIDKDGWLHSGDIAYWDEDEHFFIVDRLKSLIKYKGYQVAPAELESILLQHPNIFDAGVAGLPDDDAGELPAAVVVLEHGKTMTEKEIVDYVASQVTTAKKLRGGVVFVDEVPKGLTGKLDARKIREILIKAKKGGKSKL
Source text: MLPCN Grant: 1 R21 NS059478-01 (miR-21 grant) Assay Provider: NCGC NCGC Assay Overview: Firefly (Photinus pyralis) luciferase is one of the most commonly used transcriptional reporters for a number of reasons. It is considered one of the more dynamically responsive reporters -that is, responsive to changes in reporter transcription - as it requires no post-translational modifications and is enzymatically active directly after protein synthesis (Wood, 1998). Additionally, the half-life of the luciferase protein is short relative to other reporter-gene products (Wood, 1995). Whereas reporters with long half-lives potentially allow for increased signal due to accumulation of reporter-gene product, once accumulated in the cell, dynamic changes in reporter-gene expression may be difficult to detect(Fan and Wood, 2007; Almond et al., 2004). It has been shown that wild-type P. pyralis luciferase has a half-life of approximately […] hours in mammalian cells (Thompson et al., 1991). Firefly luciferase reporter-gene assays are also generally considered one of the most sensitive assay types (Wood, 1995; Wood, 1998). Although light produced in a bioluminescence reaction is of lower intensity than that produced during fluorescence emission, this is offset by little to no background light inherent to luminescent assays. Thus the luciferase reporter can be expressed at much lower levels than fluorescent proteins while still providing robust signal. # However, it was initially observed, in 1991, by Thompson et al., that compounds that resemble the substrates of firefly luciferase (FLuc) can act as competitive inhibitors of the enzyme, and that these compounds, upon interaction with luciferase in the cell, can actually stabilize the protein and increase its half-life. Accumulated intracellular FLuc protein can be measured as an increase in luminescence signal, upon addition of detection reagents (which contain high concentrations of FLuc substrates) commonly used in high-throughput screening. In cell-based reporter gene assays that use FLuc as the reporter gene to quantitate the potential influence of a given compound against the target biology, this apparent increase in luminescence can mistakenly be interpreted as identification of a compound that is active against the target of interest. This is the case for the miR-21 FLuc reporter gene assay used to identify inhibitors of the miR-21 pathway (PubChem AID 2289) - compounds of interest will inhibit miR-21 biogenesis/expression or activity, and are identified by causing an increase in luminescence, due to increased FLuc translation. However, FLuc inhibitory compounds that stabilize the FLuc protein will give an identical read-out, making it difficult to distinguish compounds that are active against the target from those active against FLuc. Previous profiling work to determine the prevalence of compounds that affect FLuc enzymatic activity (PubChem AID 411) identified that ~3% of the MLSMR library (then at ~72K) inhibited FLuc. […] Since the MLSMR had grown to ~350K compounds, and since it was expected that a significant percentage of compounds found active in the miR-21 FLuc assay would be FLuc inhibitors, the library was screened for activity against FLuc using a biochemical assay of purified FLuc and KM concentrations of FLuc substrates (D-luciferin and ATP).
NCGC Assay Protocol Summary: Reagents: 50mM Tris acetate, pH 7.5; 10mM Mg acetate; 10uM D-luciferin (Sigma #L9504); 10uM ATP; 0.01% Tween-20; 0.05% BSA; 10nM P. pyralis luciferase (Sigma #L9506) Control compounds used were two known firefly luciferase inhibitors (compounds (2) and (5) in Auld et al., 2010), and DMSO. […]

SMILES | Potency | activity change, negative = inhibition
Cc1ccc(Cl)cc1NC(=O)CCC(=O)N1CC(C)Sc2ccccc21 (configuration not stated) | inactive | –
CCOC(=O)c1c(C)oc2nc(C)nc(N3CCN(c4ccc(OC)cc4)CC3)c12 | inactive | –
O=C(NCc1ccccc1)c1onc(CSc2nc3ccccc3[nH]2)c1C(=O)NCc1ccccc1 | inactive | –
S=C(Nc1cccc(Br)c1)N1CCn2cccc2C1c1cccnc1 (configuration not stated) | inactive | –
CCN(C(=O)Cn1c(=O)nc(-c2ccccc2)c2cc(Cl)ccc21)c1cccc(C)c1 | inactive | –
COc1cc(/C=N/NC(=O)c2cc(C)n(-c3ccc(F)cc3)c2C)cc(OC)c1O | 15.1 µM (active) | –
CS(=O)(=O)N1CCN(C(=O)c2cc3ccccc3oc2=O)CC1 | inactive | –
CCOC(=O)c1nnn(CC(=O)NC(=O)Nc2ccccc2F)c1C(=O)OCC | inactive | –
CN(CC(=O)NCc1ccc2c(c1)OCO2)CC(=O)Nc1ccc(F)c(F)c1F | inactive | –
O=C(CSc1ncc(CO)n1Cc1ccc(F)cc1)NCc1ccco1 | inactive | –
Cc1ccc2nc(-c3ccncc3)cc(C(=O)Nc3ccc4c(c3)OCCO4)c2c1 | inactive | –
COC(=O)Cn1cnc2scc(-c3ccc(C)c(C)c3)c2c1=O | inactive | –
CC(=O)c1sc(N/N=C/c2ccc(C(C)C)cc2)nc1C | 6.01 µM (active) | –
Cc1ccc(C)c(Cn2c(=O)n(CCC(=O)NCc3ccc4c(c3)OCO4)c(=O)c3sccc32)c1 | inactive | –
CCc1ccc2oc(-c3ccc(C)c(NC(=O)/C=C/c4ccco4)c3)nc2c1 | 3.01 µM (active) | –
COc1ccc(S(=O)(=O)NCC2CCCN(C(=O)c3occc3C)C2)cc1 (configuration not stated) | inactive | –
Cc1ccccc1CN1CCN(C(=O)c2cccc(F)c2)CC1 | inactive | –
S=C(NCCc1ccccc1)N1CCCCC1 | 16.9 µM (active) | –
Cc1ccc(NNC(=O)C2CCC2)cc1C | inactive | –
Cc1cc(NC(=O)CSc2nnc(Nc3ccccc3F)s2)no1 | inactive | –
CC1CCCCN1CC(=O)N1CCCc2c1c(=O)oc1ccc(OCc3ccccc3)cc21 (configuration not stated) | inactive | –
CC(C)OCCCNC(=O)CNC(=O)c1cccs1 | inactive | –
COc1ccc(CCC(=O)N2CCN(S(=O)(=O)c3ccc(OC)cc3)CC2)cc1 | inactive | –
COc1ccc2oc(-c3ccc(C)c(NC(=O)c4sc5ccccc5c4Cl)c3)nc2c1 | inactive | –
COc1ccccc1C(=O)Nn1cnnc1 | inactive | –
Cc1ccc(NC(=O)c2cc3cc(C)ccc3n2C)cc1 | inactive | –

SMILES | Potency | activity change, negative = inhibition
O=C(Cc1ccccc1)N/N=C/c1ccc(Cl)cc1Cl | inactive | –
Cc1cccc(NC(=O)CSc2nc3[nH]ncc3c(=O)[nH]2)c1 | inactive | –
COc1ccc(C(=O)O/N=C(\N)c2ccccn2)cc1[N+](=O)[O-] | 12 µM (active) | –
CCOC(=O)C1CCN(c2csc3ccc(C)cc3c2=O)CC1 | 7.57 µM (active) | –
Cc1cccc(C2=N/C(=C/c3cccs3)C(=O)O2)c1 | 2.69 µM (active) | –
O=C(c1cccs1)N1CCN(C(=O)N2CCOCC2)CC1 | inactive | –
N/C(=N\OC(=O)c1ccc([N+](=O)[O-])cc1)c1ccccn1 | 0.601 µM (active) | –
Cc1ccc(C(=O)/C=C/Nc2ccc(S(=O)(=O)Nc3onc(C)c3C)cc2)cc1 | 15.1 µM (active) | –
CCN(CC)S(=O)(=O)c1ccc(-c2cn3ccc(C)cc3n2)cc1 | 2.39 µM (active) | –
CCC(C(=O)Nc1cc(OC)ccc1OC)n1c(=O)c(C(F)(F)F)nc2ccccc21 (configuration not stated) | inactive | –
CC12CCC(C(=O)N3CCN(c4ncccn4)CC3)(c3nc4ccccc4nc31)C2(C)C (configuration not stated) | inactive | –
CCN(CC)S(=O)(=O)c1ccc2c(c1)c(=O)c(C(=O)N1CCN(c3cccc(Cl)c3)CC1)cn2C | inactive | –
CCCOC1CCCN(C(=O)c2cc(COc3cncc(Cl)c3)on2)C1 (configuration not stated) | 10.7 µM (active) | –
CCc1ccccc1N1CC(c2nc3ccccc3n2CCCCOc2ccccc2)CC1=O (configuration not stated) | inactive | –
CSc1ncc(C(=O)NCCCc2ccccc2)c(C)n1 | inactive | –
CCOc1ccc(S(=O)(=O)Nc2ccc3oc4c(c3c2)CC(C)CC4)cc1 (configuration not stated) | inactive | –
Cc1cc(C)nc(SCC(=O)c2ccc(Cl)cc2)n1 | inactive | –
CCOc1ccc(C(=O)Nc2ccc(S(=O)(=O)Nc3cc(C)on3)cc2)cc1 | 16.9 µM (active) | –
CN(CC(=O)Nc1ccccc1F)S(=O)(=O)c1ccc2c(c1)c(=O)n(C)c(=O)n2C | inactive | –
CCn1ncc(C2=NOC(C(=O)Nc3ccccc3C(=O)OC)C2)c1C (configuration not stated) | inactive | –
N#CC(C#N)=CN=c1ccn(Cc2ccc(Cl)cc2Cl)cc1 | inactive | –
N#Cc1nc(Cc2cccc3ccccc23)oc1NCc1ccc2c(c1)OCO2 | inactive | –
Cc1ccc(NC(=O)Cn2nnc3sc4c(c3c2=O)CCC(C)C4)cc1 (configuration not stated) | inactive | –
O=C(NCC12CC3CC(CC(C3)C1)C2)c1cc2nc(-c3ccccc3)cc(C(F)(F)F)n2n1 | inactive | –
CO/N=C/c1cn(-c2ccc(Cl)cc2)nn1 | inactive | –
CCCc1nc2c(C)cc(-c3nc4ccccc4n3C)cc2n1Cc1ccc(-c2ccccc2C(=O)O)cc1 | 13.5 µM (active) | –

SMILES | Potency | activity change, negative = inhibition
Cc1cccc(C2c3[nH]c4ccccc4c3CCN2C(=O)c2cc(-c3cccn3C)n[nH]2)n1 (configuration not stated) | inactive | –
CCN(C(=O)CSc1nnc(C)n2c1cc1occc12)c1ccccc1 | inactive | –
COc1ccc2oc(=O)cc(-c3cc4ccccc4o3)c2c1 | inactive | –
Cc1ccc(SCCC(=O)NC(C(C)C)C(C)C)cc1 | inactive | –
CCOC(=O)c1oc2ccc(S(=O)(=O)n3nc(-c4ccccc4OC)cc3N)cc2c1C | inactive | –
CN(c1ccc(O)cc1)c1nc(-c2cccnc2)cs1 | 4.78 µM (active) | –
CC(C)Sc1oc(-c2cccs2)nc1S(=O)(=O)c1ccc(Cl)cc1 | inactive | –
Cc1ccc(OCC(=O)NCCCNC(=O)c2cccnc2)cc1C | inactive | –
COc1cc(SC)ccc1C(=O)N(Cc1ccccc1)c1ccccc1 | inactive | –
Cc1cc(C)cc(OCC(=O)Nc2ccc(N3CCOCC3)cc2N2CCOCC2)c1 | inactive | –
COc1cc([N+](=O)[O-])ccc1NC(=O)COC(=O)CCOc1ccc(C)cc1 | inactive | –
CCOc1ccc(N(CC)C(=O)c2noc3c2COc2ccc(C)cc2-3)cc1 | inactive | –
O=C(NCCN1CCCC(O)C1)c1cc(COc2c(F)cccc2F)on1 (configuration not stated) | inactive | –
CCc1cccc(CC)c1NC(=O)Cn1c(=O)c(-c2cc(C)ccc2NC(C)=O)nc2ccccc21 | inactive | –
CCCCCn1c(=O)[nH]c2cc(C(=O)NCCCN3CCCCC3C)ccc2c1=O (configuration not stated) | inactive | –
CC(C)(C)c1ccc(C(=O)NCC(c2ccco2)S(=O)(=O)c2ccc(F)cc2)cc1 (configuration not stated) | inactive | –
CSc1ncccc1C(=O)NC1CCCCCC1 | inactive | –
COc1ccc(NC(=O)C2CCCN(S(=O)(=O)c3cccc4nonc34)C2)cc1Cl (configuration not stated) | inactive | –
O=C(Nc1cccc(-c2nc3ccccc3o2)c1)c1cccc(Br)c1 | inactive | –
COc1cccc2cc(C(N)=O)/c(=N\NC(=O)c3ccccc3)oc12 | 1.69 µM (active) | –
CCc1nonc1NC(=O)c1oc2ccc(Cl)cc2c1C | inactive | –
COc1ccc(/C=N/Nc2ncnc3sc4c(c23)CCCC4)cc1O | 1.69 µM (active) | –
O=C1NC(c2ccncc2)Nc2sc3c(c21)CCCC3 (configuration not stated) | 21.3 µM (active) | –
CC(C)c1ccc(/C=C2\NC(=O)NC2=O)cc1 | 21.3 µM (active) | –
Cc1nnc(NCc2ccccc2)c2c1nnn2Cc1ccc(F)cc1 | inactive | –
COc1cc(C(=O)NCCS(=O)(=O)N2CCN(c3ccccc3)CC2)cc(OC)c1OC | inactive | –

SMILES | Potency | activity change, negative = inhibition
CCOC(=O)c1c(C)oc2nc(C)nc(N(CC(C)C)CC(C)C)c12 | inactive | –
COc1ccc(-n2c(=O)c3c(c4cc(OC)ccc4n3C)n(Cc3cccc(C)c3)c2=O)cc1 | inactive | –
COc1ccc(NC(=O)N2CCCC(C(=O)Nc3ccccc3OC)C2)cc1 (configuration not stated) | inactive | –
CCS(=O)(=O)N1CCc2cc(C(=O)N3CCN(c4ccccc4OC)CC3)ccc21 | inactive | –
Cc1cc(Nc2cccc(C(F)(F)F)c2)nc2ccc(NC(=O)c3ccc(=O)[nH]c3)cc12 | inactive | –
COc1cc(OC)cc(C(=O)NCC(=O)OCc2csc(-c3ccccc3)n2)c1 | inactive | –
CCOc1ccc(-c2ccc(SCC(=O)N3CCOCC3)nn2)cc1 | 3.38 µM (active) | –
COc1ccc(CCC(=O)NCCc2csc(-c3ccc(Cl)cc3)n2)cc1 | inactive | –
COc1cc(N=Cc2c(O)[nH]c3ccccc23)cc(OC)c1OC | inactive | –
CC(=O)c1cccc(NC(=O)[C@@H](NC(N)=O)C(C)C)c1 | inactive | –
COC(=O)C1CCN(C(=O)c2cc(=O)[nH]c3ccccc23)CC1 | inactive | –
COc1cc(C(=O)OCc2ccc([N+](=O)[O-])cc2)cc(OC)c1OC | inactive | –
O=C(Nc1ccc2c(c1)OCO2)c1ccc(N2C(=O)c3ccccc3C2=O)cc1 | inactive | –
C/C(N)=C(/C#N)C(=O)COC(=O)c1cc(-c2ccc(C)cc2)nc2ccccc12 | 9.53 µM (active) | –
Cc1ccccc1CC1(CO)CCCN(C(=O)c2cc(-c3ccccc3)no2)C1 (configuration not stated) | inactive | –
COc1ccc(C2=NC(c3ccncc3)=Nc3ccc(Br)cc3N2)cc1 | inactive | –
COc1cccc(N(CC(=O)Nc2cccc(N(C)S(C)(=O)=O)c2)S(C)(=O)=O)c1 | inactive | –
COc1cccc(C(=O)Nc2ccc(-c3cc(C(F)(F)F)nn3-c3ccccc3)cc2)c1 | inactive | –
CCCNC(=O)CCC(=O)N1Cc2ccccc2Oc2ncccc21 | inactive | –
CC(=O)c1cccc(NC(=O)Nc2ccc(C)cc2)c1 | 4.78 µM (active) | –
CC(=O)Nc1cccc(NC(=O)CSc2cn(CC(=O)N3CCCC3)c3ccccc23)c1 | inactive | –
CC(C)NS(=O)(=O)c1ccc(OCC(=O)Nc2ccc3c(c2)OCCO3)cc1 | – | 3.95% [at 2.3 µM] (inactive)
COc1ccc(CCC(C)N2CCc3ccccc3C2)cc1 (configuration not stated) | inactive | –
Cc1ccc(Cn2c(CNC(=O)Cc3cccc(C)c3)nc3cccnc32)cc1 | inactive | –
